Results on 37 compounds are retold here after the supplement of paper PMC7393113.

Structures can show the parent of a compound that is named as a salt. ± gives the standard deviation of the averaged measurements.

The assay concerns iBMDM (immortalised mouse bone-marrow-derived macrophages), LPS-stimulated. Kind of assay: mitochondrial superoxide (MitoSOX fluorescence) fold increase over unstimulated control; higher = more LPS-induced mitochondrial ROS (less inhibition). The settings on record: inhibitor concentration: 500 nM; LPS: 100 ng/ml; time after LPS: 1 h. In outline:
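Cells were immortalised mouse bone-marrow-derived macrophages, plated in triplicate and switched to phenol-red-free 1% FCS/DMEM for 20 h. Kinase inhibitors (500 nM, 30 min) preceded MitoSox loading (1 μM, 10 min) and LPS addition (100 ng/ml), with 510/580 nm fluorescence read every 60 min for 4 h. Mitochondrial superoxide is reported as averaged fold induction over untreated macrophages.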
For the compound `Cc1cc(O)c2c(c1)C(=O)c1cccc(O)c1C2=O` [Chrysophanic Acid], the mitochondrial superoxide was found to be 1.29 ± 0.11.

In turn, `N#CC(=C(/N)Sc1ccccc1N)/C(C#N)=C(\N)Sc1ccccc1N` came in with a mitochondrial superoxide of 1.36 ± 0.043.

`COc1ccc(-c2nc(N3CCOCC3)c3sc(CN(C)c4ncc(C(=O)NO)cn4)cc3n2)cn1` showed a mitochondrial superoxide of 1.31 ± 0.095.

Regarding `NCC(=O)Nc1ccc(-n2nc(C(F)(F)F)cc2-c2ccc3c(ccc4ccccc43)c2)cc1`, the mitochondrial superoxide came to 1.414 ± 0.012.

`CNC(=O)c1ccccc1Nc1nc(Nc2ccc(N3CCOCC3)cc2OC)ncc1Cl` gave a mitochondrial superoxide of 1.12 ± 0.084.

The compound `CCC(=O)N1CCN(c2ccc(-n3c(=O)ccc4cnc5ccc(-c6cnc7ccccc7c6)cc5c43)cc2C(F)(F)F)CC1` [Torin 1] came in with a mitochondrial superoxide of 1.14 ± 0.024.

As for `COc1ccc(C(=O)Nc2sc3c(c2C(N)=O)CCCC3)cc1OC`, the mitochondrial superoxide turned out to be 1.42 ± 0.034.

Compound `Cc1nc(Nc2ncc(C(=O)Nc3c(C)cccc3Cl)s2)cc(N2CCN(CCO)CC2)n1` [Dasatinib] yielded a mitochondrial superoxide of 1.51 ± 0.022.

As to `CC[C@H](Nc1ncnc2[nH]cnc12)c1nc2cccc(F)c2c(=O)n1-c1ccccc1` [CAL-101 (Idelalisib, GS-1101)], the mitochondrial superoxide turned out to be 1.34 ± 0.019.

Consider `c1cncc(CN2CCC(n3ncc4c(N5CCOCC5)nc(-c5ccc6[nH]ccc6c5)nc43)CC2)c1`, for which the mitochondrial superoxide was 1.34 ± 0.059.

Regarding `C[C@]1(O)C[C@@H](c2nc(-c3ccc4ccc(-c5ccccc5)nc4c3)c3c(N)nccn32)C1` [OSI-906 (Linsitinib)], the mitochondrial superoxide was found to be 1.45 ± 0.18.

The compound `CCc1cc2c(cc1N1CCC(N3CCOCC3)CC1)C(C)(C)c1[nH]c3cc(C#N)ccc3c1C2=O` registered a mitochondrial superoxide of 1.26 ± 0.097.

Compound `Cn1cnc2c(F)c(Nc3ccc(Br)cc3F)c(C(=O)NOCCO)cc21` had a mitochondrial superoxide of 1.13 ± 0.046.

In turn, `Cc1cc(F)c(Nc2ncnc3cc(OCc4ccccc4)ccc23)cc1O` came in with a mitochondrial superoxide of 1.17 ± 0.075.

`Nc1nccc(Oc2ccc(NC(=O)c3c[nH]cc(-c4ccc(F)cc4)c3=O)cc2F)c1Cl` had a mitochondrial superoxide of 1.21 ± 0.032.

As for `COc1cc(Nc2c(C#N)cnc3cc(OCCCN4CCN(C)CC4)c(OC)cc23)c(Cl)cc1Cl` [Bosutinib (SKI-606)], the mitochondrial superoxide came out at 1.58 ± 0.017.

Regarding `Oc1ccc(Nc2nc(-c3ccc(Cl)cc3)cs2)cc1`, the mitochondrial superoxide was 1.47 ± 0.039.

Compound `CC(C)(C#N)c1ccc(N2C(=O)OCc3cnc4ccc(-c5cnc6ccccc6c5)cc4c32)cc1` registered a mitochondrial superoxide of 1.4 ± 0.039.

In turn, `Cn1cc(-c2ccc3nnc(Sc4ccc5ncccc5c4)n3n2)cn1` yielded a mitochondrial superoxide of 1.33 ± 0.036.

As to `CO[C@H]1C[C@@H]2CC[C@@H](C)[C@@](O)(O2)C(=O)C(=O)N2CCCC[C@H]2C(=O)O[C@H]([C@H](C)C[C@@H]2CC[C@@H](OCCO)[C@H](OC)C2)CC(=O)[C@H](C)/C=C(\C)[C@@H](O)[C@@H](OC)C(=O)[C@H](C)C[C@H](C)/C=C/C=C/C=C/1C` [Everolimus (RAD001)], the mitochondrial superoxide stood at 1.37 ± 0.055.

Compound `Cc1[nH]c(/C=C2\C(=O)Nc3ccc(S(=O)(=O)Cc4c(Cl)cccc4Cl)cc32)c(C)c1C(=O)N1CCC[C@@H]1CN1CCCC1` came in with a mitochondrial superoxide of 1.56 ± 0.039.

Regarding `CN1CCN(C2CCN(C(=O)Nc3cc(Oc4ccc(NC(=O)C5(C(=O)Nc6ccc(F)cc6)CC5)c(F)c4)ccn3)CC2)CC1` [Golvatinib (E7050)], the mitochondrial superoxide worked out at 1.04 ± 0.073.

As for `Cn1cnc(-c2cc3nccc(Oc4ccc(NC(=S)NC(=O)Cc5ccccc5)cc4F)c3s2)c1`, the mitochondrial superoxide was 1.06 ± 0.021.

`Cn1cc(C2=C(c3cn(CCCSC(=N)N)c4ccccc34)C(=O)NC2=O)c2ccccc21` [Ro 31-8220 Mesylate] yielded a mitochondrial superoxide of 1.57 ± 0.051.

As to `CCN(CC)CCCC(C)Nc1nc(C)cc(Nc2ccc3nc(C)cc(N)c3c2)n1` (configuration not stated), the mitochondrial superoxide came out at 1.35 ± 0.041.

Regarding `Cn1cc(-c2ccc3ncc(Cc4ccc5ncccc5c4)n3n2)cn1`, the mitochondrial superoxide is 1.24 ± 0.1.

On to `CC[C@@H]1C(=O)N(C)c2cnc(Nc3ccc(C(=O)N[C@H]4CC[C@H](N5CCN(CC6CC6)CC5)CC4)cc3OC)nc2N1C(C)C` [Volasertib (BI 6727)], for which the mitochondrial superoxide was determined as 1.18 ± 0.016.

Compound `CS(=O)(=O)N1CCc2c(-c3cnc(N)nc3)nc(N3CCOCC3)nc21` gave a mitochondrial superoxide of 1.31 ± 0.047.

In turn, `CC(=O)Nc1cccc(-n2c(=O)n(C3CC3)c(=O)c3c(Nc4ccc(I)cc4F)n(C)c(=O)c(C)c32)c1` yielded a mitochondrial superoxide of 1.34 ± 0.11.

Compound `CO[C@H]1C[C@@H]2CC[C@@H](C)[C@@](O)(O2)C(=O)C(=O)N2CCCC[C@H]2C(=O)O[C@H]([C@H](C)C[C@@H]2CC[C@@H](OP(C)(C)=O)[C@H](OC)C2)CC(=O)[C@H](C)/C=C(\C)[C@@H](O)[C@@H](OC)C(=O)[C@H](C)C[C@H](C)/C=C/C=C/C=C/1C` [Ridaforolimus (Deforolimus, MK-8669)] gave a mitochondrial superoxide of 1.55 ± 0.087.

Compound `Cc1cc2c(F)c(Oc3ncnn4cc(OC[C@@H](C)OC(=O)[C@H](C)N)c(C)c34)ccc2[nH]1` displayed a mitochondrial superoxide of 1.37 ± 0.023.

As for `O=c1cc(N2CCOCC2)oc2c(-c3ccccc3)cccc12`, the mitochondrial superoxide is 1.36 ± 0.075.

Compound `CCc1nc(-c2cccc(C)c2)c(-c2ccnc(NC(=O)c3ccccc3)c2)s1` showed a mitochondrial superoxide of 1.17 ± 0.028.

The compound `O=C(O)[C@]1(Cc2cccc(Nc3nccs3)n2)CC[C@@H](Oc2cccc(Cl)c2F)CC1` had a mitochondrial superoxide of 1.22 ± 0.027.

In turn, `CN1CCN(CCOc2cc(OC3CCOCC3)c3c(Nc4c(Cl)ccc5c4OCO5)ncnc3c2)CC1` [Saracatinib (AZD0530)] came in with a mitochondrial superoxide of 1.516 ± 0.0097.

As to `O=Nc1c(-c2c(O)[nH]c3cc(Br)ccc23)[nH]c2ccccc12`, the mitochondrial superoxide is 1.3 ± 0.081.

For `C[C@@]1(C(=O)Nc2ccc(F)nc2)CCCN1c1nc(Nc2cc(C3CC3)n[nH]2)c2cccn2n1`, the mitochondrial superoxide was found to be 1.38 ± 0.051.
